Experimental findings from PubChem BioAssay (NCATS) are described below.

Results filed as inconclusive are left out. A call without a number means that no potency is given here. Calls of active or inactive are those of the source. Calls follow the shape of the dose curve; as a rule, active = well fitted inhibition curve with a large enough effect; inconclusive = small, poorly fitted or top-dose-only effect; inactive = flat fitted curve, though single readings scatter.
Potency is read from the fitted curve at half-maximal effect.

In the experiment the test system is DFO2036. In words: qHTS profiling for inhibitors of Plasmodium falciparum proliferation (AID 504749). Also: nearly all actives have a fitted effect of over 60% in size. The following applies: P. falciparum in erythrocytes, SYBR Green DNA, 72 h; series mostly up to 12.8 µM. The source says: NIH National Institute of Allergy and Infectious Diseases [NIAID] NIH Chemical Genomics Center [NCGC] MLPCN Grant: None Assay Provider: Xinzhuan Su, NIAID NCGC Assay Overview: Plasmodium falciparum is a virulent malarial parasite that kills 1-2 million people worldwide each year. Transmitted by mosquitoes, the sporozoite form of the parasite enters the blood stream to infect hepatocytes, where they become merozoites that infect red blood cells (erythrocytes). Within erythrocytes, merozoites begin a […] cycle of growth and division, after which the parasite is released to infect new red blood cells. Gametocytes, which form within erythrocytes as well, circulate in the bloodstream and are ingested by the mosquito, thereby completing the life cycle. To profile malarial isolates for differential chemical responses and to identify inhibitors of malarial growth, an assay that measures P. falciparum growth and replication within erythrocytes was employed. This assay uses a DNA binding fluorescent dye (SYBR Green) to detect parasite DNA following cell lysis. Because mature erythrocytes lack DNA, only Plasmodium-derived DNA is detected.
NCGC Assay Protocol Summary: The SYBR Green viability assay was adapted from a method described previously (Plouffe et al., 2008). For screening 3 ul culture medium was dispensed into 1536 well black clear bottom plates (Aurora Biotechnologies) using a Multidrop Combi (Thermo Fisher Scientific Inc.), 23 nL compounds in DMSO were added by a pin tool (Kalypsys), and 5 ul of erythrocytes infected with P. falciparum (0.3% parasitemia, 2.5% hematocrit final concentration) were added. The plates were incubated at 37 C in a humidified incubator in 5% CO2 for 72 h, and 2 ul lysis buffer (20 mM Tris HCl, 10 mM EDTA, 0.16% saponin, 1.6% triton X, 10X SYBR Green I supplied as 10,000X […] by Invitrogen) was added to each well. The plates were mixed for 25 sec with gentle shaking and incubated overnight at room temperature in the dark. The following morning, fluorescence intensity at 485(14) nm excitation and 535(25) nm emission wavelengths was measured on an EnVision (Perkin Elmer) plate reader. Plate reads were normalized relative to the control inhibitor (0.29 uM artemisinin) and vehicle (DMSO) wells present on each plate and then corrected by an algorithm using vehicle-only control plates at the beginning and end of the compound plate stack.
Background: In qHTS, concentration-response curves come from the screen itself.
With `CNC1CC(N)[C@H](O)[C@@H](O[C@@H]2OC(CO)C3OC4(OC(C(N)CO)C(O)C(O)C4O)O[C@@H]3[C@H]2O)C1O` (stereo not given in full), the Potency result was “inactive”.
Under `NS(=O)(=O)c1cc2c(cc1C(F)(F)F)N[C@H](Cc1ccccc1)NS2(=O)=O` stands “inactive”; under `CCC1OC(=O)C(C)[C@@H](O[C@H]2C[C@@](C)(OC)C(O)C(C)O2)C(C)[C@@H](O[C@@H]2OC(C)CC(N(C)C)C2O)[C@@](C)(O)CC(C)C(=O)[C@@H](C)C(O)[C@]1(C)O` (stereo not given in full), “inactive”; under `C[C@]1(c2ccccc2)OC(C(=O)O)=CC1=O`, “inactive”.
Take `CC(C)C1CCC(C(=O)NC(Cc2ccccc2)C(=O)O)CC1` (stereo not given): the Potency entry is “inactive”.
As to `CC[C@H](Cc1c(I)cc(I)c(N)c1I)C(=O)O`, the Potency result was “inactive”.
On to `CCOC(=O)C1=CC(OC(CC)CC)C(NC(C)=O)C(N)C1` (stereo not given), for which the Potency result is “inactive”.
On to `C[C@@]12C=CC(=O)C=C1CCC1C3CC(O)[C@@](O)(C(=O)CO)[C@]3(C)CC(O)[C@]12F` (stereo not given in full), for which the Potency result is “inactive”.
As to `C[C@H]1CC[C@]2(OC1)O[C@@H]1C[C@@H]3[C@@H]4CC[C@H]5C[C@@H](O)CC[C@]5(C)[C@@H]4CC(=O)[C@@]3(C)[C@H]1[C@@H]2C`, the Potency entry is “inactive”.
`C[C@H](N[C@@H](C)COc1ccccc1)[C@H](O)c1ccc(O)cc1`: the Potency result is “inactive”.
Turning to `CCC(CCC(C)C1CCC2C3CC=C4CC(O)CC[C@@]4(C)C3CC[C@@]12C)C(C)C` (stereo not given in full), the Potency entry was “inactive”.
In the case of `CCC(=O)[C@@]1(C)[C@H](C)C[C@@H]2[C@@H]3CCC4=CC(=O)C=C[C@@]4(C)[C@H]3[C@H](O)C[C@]21C`, the Potency entry was “inactive”.
Under `CC(=O)OCC(=O)[C@@]1(O)[C@H](C)C[C@@H]2[C@H]3CCC4=CC(=O)C=C[C@]4(C)[C@]3(F)[C@@H](O)C[C@@]21C` stands “inactive”; under `CC(=O)[C@@]1(O)CC[C@H]2[C@H]3C[C@@H](C)C4=CC(=O)C=C[C@]4(C)[C@@]3(F)[C@@H](O)C[C@]21C`, “inactive”; under `Cc1cccc(CN2CCN([C@@H](c3ccccc3)c3ccc(Cl)cc3)CC2)c1`, “inactive”.
Under `C[C@@]12CC[C@H]3[C@@H](CCC4=CC(=O)CC[C@]43C)[C@H]1CC[C@H]2C(=O)CO` stands “inactive”; under `COc1ccc([C@@H]2CC(=O)c3c(O)cc(O[C@H]4O[C@@H](CO[C@H]5O[C@@H](C)[C@@H](O)[C@@H](O)[C@@H]5O)[C@@H](O)[C@@H](O)[C@@H]4O)cc3O2)cc1O`, “inactive”; under `Cc1ncc([N+](=O)[O-])n1C[C@H](O)CCl`, “inactive”.
As for `CC(C)=CCC[C@](C)(O)C1CC=C(C)CC1` (stereo not given in full), the Potency entry is “inactive”.
Under `C[N+]12CCC(CC1)[C@@H](OC(=O)C(O)(c1ccccc1)c1ccccc1)C2` stands “inactive”; under `COc1ccccc1OC[C@H](O)CO`, “inactive”; under `CC(=O)N[C@@H]1C(O)OC(CO)C(O)C1O` (stereo not given in full), “inactive”.
For the molecule `COc1ccc2cc(C(C)CO)ccc2c1` (stereo not given), the Potency result was “inactive”.
Turning to `COc1ccc(CC(N)C(=O)NC2C(CO)OC(n3cnc4c(N(C)C)ncnc43)C2O)cc1` (stereo not given), the Potency was 0.891 µM (active).
`CC(C)(C)NC[C@H](O)COc1cccc2c1CCC(=O)N2`: the Potency entry is “inactive”.
For the molecule `CN(C)CCCOC1C(C(O)CO)OC2OC(C)(C)O[C@@H]21` (stereo not given in full), the Potency result was “inactive”.
Take `CN[C@H]1[C@H](O)[C@@H](O[C@@H]2[C@H](O)[C@@H](O[C@H]3OC(CN)=CC[C@H]3N)[C@@H](N)C[C@H]2N)OC[C@@]1(C)O`: the Potency result was “inactive”.
Under `CCN(CC)CCOC(=O)[C@@H](Cc1cccc2ccccc12)C[C@@H]1CCCO1` stands “inactive”.
In the case of `C[C@]12CCC(=O)C=C1CCC1C2C(=O)C[C@]2(C)C1CC[C@]2(O)C(=O)CO` (stereo not given in full), the Potency result was “inactive”.
Take `CC1CCC(C(C)C)C(=O)C1` (stereo not given): the Potency entry is “inactive”.
In the case of `CC1(C)OC2CO[C@]3(COS(N)(=O)=O)OC(C)(C)OC3C2O1` (stereo not given in full), the Potency entry was “inactive”.
Turning to `CC(=O)[C@@H]1CC[C@@H]2[C@@H]3C[C@H](C)C4=CC(=O)CC[C@@]4(C)[C@H]3[C@H](O)C[C@]21C`, the Potency entry is “inactive”.
As for `CNC[C@H](O)c1ccc(OC(=O)C(C)(C)C)c(OC(=O)C(C)(C)C)c1`, the entry is “inactive”; as for `C#C[C@]1(O)CC[C@@H]2[C@H]3CCC4=CCCC[C@@H]4[C@@H]3CC[C@@]21C`, “inactive”.
As to `O[C@@](CCN1CCCC1)(c1ccccc1)C1CCCCC1`, the Potency result was “inactive”.
In the case of `CC(=O)OC1CCC2C3CCc4cc(O)ccc4C3CCC12C` (stereo not given), the Potency result is “inactive”.
Under `CC1=C(C(=O)O)N2C(=O)[C@@H](NC(=O)[C@@H](N)c3ccc(O)cc3)[C@@H]2SC1` stands “inactive”; under `COc1ccc2c(c1)N(C[C@@H](C)CN(C)C)c1ccccc1S2`, “inactive”; under `Cc1ccc(S(=O)(=O)NC(=O)NN2C[C@H]3CCC[C@@H]3C2)cc1`, “inactive”.
As to `CCN(CC)[C@@H](C)CN1c2ccccc2Sc2ccccc21`, the Potency entry was “inactive”.
